# This is a sample that favours compounds with a hit; in the whole collection about 1.2% have one here.
# PGK inhibitor = blocks T. brucei phosphoglycerate kinase. PGK/GAPDH coupled, Kinase-Glo luminescence, 60 min. Potency, µM (doses to about 57.5 µM), hits mostly inhibitors. 0.043% of 380,000 active. AID 602233; note: nearly all actives have a fitted effect of over 60% in size
# Target sequence (P07378 whole entry, looked up): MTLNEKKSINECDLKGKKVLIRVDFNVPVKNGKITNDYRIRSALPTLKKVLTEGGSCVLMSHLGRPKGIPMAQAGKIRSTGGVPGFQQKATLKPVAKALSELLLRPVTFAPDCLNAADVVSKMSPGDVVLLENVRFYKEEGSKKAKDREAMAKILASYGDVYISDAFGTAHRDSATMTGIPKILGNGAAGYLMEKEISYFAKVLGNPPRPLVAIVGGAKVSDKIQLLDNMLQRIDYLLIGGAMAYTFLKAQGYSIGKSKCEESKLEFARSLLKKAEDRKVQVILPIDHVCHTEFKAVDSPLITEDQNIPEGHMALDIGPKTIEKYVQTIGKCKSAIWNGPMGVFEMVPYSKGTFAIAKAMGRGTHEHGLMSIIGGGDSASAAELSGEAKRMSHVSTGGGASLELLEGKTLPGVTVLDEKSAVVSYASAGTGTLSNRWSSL
#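 Luminescent ATP detection (Kinase-Glo Plus) follows a 60-minute room-temperature incubation, with wells lacking PGK as controls. Buffer: 100 mM TEA (pH 7.6), 5 mM MgCl2, 0.01% Tween-20. Coupling enzyme GAPDH (100 nM final) supplies unstable 1,3-BPG in-well.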
# hERG WT inh = KCNH2 (human, wildtype) channel inhibition; Q12809; U2OS, BacMam KCNH2, thallium flux FluxOr; active compounds read low; activity change, % at 1.84 µM; 0.37% of 340,000 active;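 active = maximum activity change below -70%; inconclusive = maximum activity change between -70% and -50%; inactive = maximum activity change above -50%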
#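 U2OS cells transduced with wild-type KCNH2 virus are loaded with FluxOr dye for 45 min, and thallium flux is measured in kinetic reads before and after stimulation buffer. Rate constants are normalized to DMSO controls.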
# GCN5L2 inh = GCN5L2 (KAT2A) acetyltransferase inhibition; Q92830; GCN5L2 HAT assay, ThioGlo1 CoA-SH fluorescence; Potency, µM (doses to about 58.9 µM), usual class: inhibitors; 0.21% of 390,000 active; AID 504327
#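 qHTS, 1536-well. 20nM enzyme, pH 7.5 HEPES/EDTA/Tween-20 buffer; 15 min compound preinc., RT. Start: 75uM H3(1-25), 70uM AcCoA, 50uM ThioGlo1. Read Ex340/Em540 at t=0 (autofluorescence flag) and t=20 min.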
# KCNH2 3.1 inh = inhibitors of human KCNH2 3.1 potassium channel isoform | activity change, % (tested at about 1.8 µM) | 0.95% of 340,000 active | U2OS KCNH2 3.1, thallium flux FluxOr; active compounds read low;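 active = maximum activity change below -70%; inconclusive = maximum activity change from -70% to -50%; inactive = maximum activity change above -50%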;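 note: thallium influx rate constant from kinetic fluorescence after stimulation buffer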
#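 Thallium flux via FluxOr fluorescence (Red40 quencher, 45 min loading) in U2OS cells virally expressing the KCNH2 3.1 isoform (1.77 x 10^8 /mL virus, overnight at 37 C). Rate constants from 2-min kinetic reads post-stimulation, normalised to positive and negative controls.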
# RGS4 inhibitor = inhibitors of human regulator of G protein signaling 4; P49798; Transcreener GDP fluorescence polarization, RGS4-accelerated GTP hydrolysis; Potency, µM (series often up to 114 µM), hits mostly inhibitors; 0.039% of 390,000 active; note: nearly all actives have a fitted effect of over 75% in size
#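 MLSMR compounds (23 nl, pin-transferred) preincubated 10 min at room temperature with a 500nM (2x) first reagent, then RGS4 at 900nM (2x) plus Transcreener GDP mix added; fluorescence polarization (620/688 nm) read before and after 90 min at 30 °C.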
# Pin1 inh = human Pin1 inhibition; Q13526; Pin1 FP peptide displacement, HiFluor488, 10 min; Potency, µM (highest dose often 115 µM), hits mostly inhibitors; 0.009% of 390,000 active; AID 504891; active = well fitted inhibition curve with a large enough effect in the polarisation, with a control signal flat, not every such curve was filed as active; inconclusive = small, poorly fitted or top-dose-only effect, or effect the other way, or a change in a side signal; inactive = no such curve, though single readings can be large or run the other way; the % refers to the polarisation
# Target sequence (Q13526 whole entry, looked up): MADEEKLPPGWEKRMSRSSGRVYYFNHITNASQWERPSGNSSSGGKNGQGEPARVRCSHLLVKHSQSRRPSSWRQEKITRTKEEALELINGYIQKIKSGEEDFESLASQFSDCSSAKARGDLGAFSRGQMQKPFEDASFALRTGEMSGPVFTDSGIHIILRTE
# A number is an active result; . = inactive; ? = inconclusive; / = not tested or not shown; ! = not confirmed by another sample; [ ] = remark or other dose. Unless noted, calls come from the whole dose curve; as a rule, active = well fitted curve in the direction sought with a large enough effect; inconclusive = small, poorly fitted or top-dose-only effect, or another doubt; inactive = no such curve, though single readings can be large; an effect the other way counts as inactive or inconclusive.
SMILES,PGK inhibitor,hERG WT inh,GCN5L2 inh,KCNH2 3.1 inh,RGS4 inhibitor,Pin1 inh
CCOc1cc2nc(-c3ccc(OC)c(OC)c3)nc(NCCCN3CCOCC3)c2cc1OC,.,-93,.,.,.[11.4 µM],.
Cc1c(C(=O)Nc2ccc(Cl)cc2)c2ccccn2c1CCc1ccncc1,.,.,.,?,.[11.4 µM],.
COc1ccc(C(=O)NCCSC2CCCCC2)cc1,.,.,.,-112,.,.
O=C(NCc1nc2ccccc2[nH]1)C1=C[C@@H](C2CCCCC2)C[C@@H](OCCCCO)O1,.,.,.,-74.5,.,?
CC(C)c1nc(CN(C)C(=O)N[C@H](C(=O)N[C@@H](Cc2ccccc2)C[C@H](O)[C@H](Cc2ccccc2)NC(=O)OCc2cncs2)C(C)C)cs1,/,/,28µM!,/,/,/
CCN(CC)c1ccc(NC(=O)c2sc3ccccc3c2Cl)cc1,.,/,.,/,.,.
Cc1c(C(=O)N2CCN(CCc3ccccn3)CC2)oc2ccc(Cl)cc12,.,.,.,-102.7,.,.
COc1ccccc1/C=C1/C(=O)N(c2ccc([N+](=O)[O-])cc2)N=C1C,.,.,.,-80,.,.
CCCC(=O)Nc1c2c(nn1-c1ccccc1)CSC2,.,.,.,-113.6,.,.
CCOC(=O)c1c(NC(=O)c2cc(OCC)c(OCC)c(OCC)c2)sc2c1CCCCC2,.,/,.,/,.,.
CCOC(=O)C1(Cc2cccc(OC)c2)CCCN(Cc2cnn(C)c2)C1 (configuration not stated),.,.,.,.,.,.
CCC(Nc1ccc(-c2nc(-c3cccnc3)no2)cc1[N+](=O)[O-])c1ccccc1 (configuration not stated),.,/,.,/,.,.
COc1ccc(C)cc1NC(=O)C1CCC(CNS(=O)(=O)c2ccc3c(c2)CCCC(=O)N3)CC1 (configuration not stated),.,/,.,/,.,.
COc1ccc(N2C(=O)c3ccc(C(=O)Nc4cc(OC)ccc4OC)cc3C2=O)cc1,.,.,.,-96,.,.
C[C@]12CCC(=O)C=C1CC[C@@H]1[C@@H]2[C@@H](O)C[C@@]2(C)[C@H]1CC[C@]2(O)C(=O)COP(=O)(O)O,/,/,.,/,/,/
CCn1nc(C(=O)OC(C(=O)c2c[nH]c3ccccc23)c2ccccc2)c2ccccc2c1=O (configuration not stated),.,.,.,-75.6,.,.
CC(NC(=O)c1cc2c(=O)n(C)c3ccccc3c2n1C)c1ccc2c(c1)OCCO2 (configuration not stated),.,-125.4,/,.,.,.
COc1ccc(/C=C2\CCc3ccccc3C2=O)cc1Cn1cccn1,.,.,17.8µM,.,.,?
CCOc1ccc(C(=O)Nc2cccc(-c3cc4ccccc4oc3=O)c2)cc1[N+](=O)[O-],.,?,.,-93,?,.
CCOC(=O)c1ccc(NC(=O)CSc2nnc(-c3cccs3)n2C)cc1,.,.,.,.,.,.
COc1ccc(CN(C)CCCn2ccc(NC(=O)OCc3ccccc3)nc2=O)cc1OC,.,.,/,.,/,/
CN(Cc1ccccc1)C(=O)CSc1nc2ccsc2c(=O)n1-c1ccc(F)cc1,.,/,.,/,.,.
COc1ccccc1/C=C/CN1CCC(Oc2cc(C(=O)NC3CC3)ccc2OC)CC1,.,-120,.,-101,.,.
CC(C)(C)OC(=O)Nc1ncnc2c1C(c1ccccc1)c1c(ccc3ccccc13)O2 (configuration not stated),/,/,/,/,/,.
CC1(C)CC(Nc2ccc(C(F)(F)F)cc2[N+](=O)[O-])CC(C)(C)N1,.,.,.,.,.,.
SMILES,PGK inhibitor,hERG WT inh,GCN5L2 inh,KCNH2 3.1 inh,RGS4 inhibitor,Pin1 inh
CC(OC(=O)c1ccc2ccccc2c1)C(=O)N(C)Cc1ccccc1 (configuration not stated),.,.,.,.,.,?
COC(=O)C1=C(C)N(Cc2ccccc2)C(=NCCc2cccnc2)N[C@H]1c1ccc(Br)cc1,.,.,.,-89.2,.,.
COc1cc(NC(=O)c2cc(-c3ccco3)on2)c(OC)cc1Cl,.,.,.,-80.8,.,?
Cc1ccc(N2CCN(S(=O)(=O)c3ccc4c(c3)CC(=O)N4)CC2)cc1,/,/,/,/,/,.
O=C(/C=C/c1ccc(Cl)cc1)N(Cc1ccccc1)C1CCS(=O)(=O)C1 (configuration not stated),.,.,.,-75,.,.
COc1cc(CNCCc2c[nH]c3ccccc23)ccc1OCc1ccccc1F,.[11.5 µM],.,.,-78.8,.,.
CC(C)c1ccc(NS(=O)(=O)c2ccc3nc(-c4ccccc4)[nH]c3c2)cc1,.,/,.,/,.,.
Cc1ccc(-n2ncc(C(=O)NC3CCCCC3)c2C2CCN(C(=O)OC(C)(C)C)CC2)cc1,.,/,.,/,.,.
COc1ccc(/C=N/NC(=O)c2ccccc2)cc1CN1CCN(c2ccc(F)cc2)CC1,.,-108,.,-107,.,.
CN1CCN(CC(O)COc2ccc(Cl)cc2)CC1 (configuration not stated),.,.,.,.,.,.
CCOc1ccc(C(=O)Nc2cccc(-c3nc4ccccc4[nH]3)c2C)cc1[N+](=O)[O-],.,.,.,-77.5,.,.
CC1CCN(S(=O)(=O)c2ccc3c(c2)c(=O)c(C(=O)NCCc2ccccc2)cn3C)CC1,.,/,.,/,.,.
CCOC(=O)C1=C(C)N=C2c3ccccc3C(=O)C2C1c1ccc(Cl)cc1 (configuration not stated),.,.,.,-104.8,.,?
Nc1nc(N)c2c(OCC3CCN(Cc4ccccc4F)CC3)cccc2n1,/,/,/,/,/,.
Nc1ccccc1-c1nnc(-c2ccccc2N)n1N,.,.,.,-114,.,.
C=C1c2c(Cl)ccc(O)c2C(O)=C2C(=O)[C@]3(O)C(O)=C(C(N)=O)C(=O)C(N(C)C)C3C(O)C12 (some centres not stated),/,/,25µM,/,/,/
CCN(CC)CCCN(C(=O)c1ccccc1C)c1nc(-c2ccc(OC)cc2)cs1,.,.,.,.,.,.
COCCn1c(SCc2nc3sc(C(=O)OC)c(C)c3c(=O)[nH]2)nc2ccccc21,.,.,.,.,.,?
CC(C)(O)C(=O)NNC(=S)Nc1cccc(C(F)(F)F)c1,.,.,.,-94,.,.
O=C(NCC(c1cccnc1)N1CCN(c2ccccc2F)CC1)C(=O)Nc1ccc(F)cc1F (configuration not stated),.,/,.,/,.,.
O=C(NC1CC1)C1=C[C@H](c2ccc(Br)cc2)C[C@H](OCc2ccc(CO)cc2)O1,.,.,.,.,.,.

# Source: PubChem
